Assay results as given in PubChem BioAssay (EPA / NIEHS).
Inconclusive results are not listed. Calls of active or inactive are those of the source. Rule for the calls: active = hit-call score of the fitted dose curve at least 0.9, where 1 is the maximum; inconclusive = response in the unintended direction; inactive = score below 0.9.

experiment: Tanguay_ZF_120hpf_SOMI_legacy: (Legacy) Oregon State University Tanguay Lab 120 Hour Post-fertilization zebrafish Assay for Somite Malformation (AID 2283647)
Description: Tanguay_ZF_120hpf_legacy is a whole embryo, multiplexed endpoint assay using zebrafish larvae exposed for 120 hours post fertilization on a 96-well plate.Tanguay_ZF_120hpf_SOMI_legacy is one of one assay component(s) measured or calculated from the Tanguay_ZF_120hpf_legacy assay. It is designed to make measurements of zebrafish development as detected with brightfield microscopy of developing zebrafish embryos.Data from the assay component Tanguay_ZF_120hpf_SOMI_legacy was analyzed into 1 assay endpoints. This assay endpoint, Tanguay_ZF_120hpf_SOMI_legacy, was analyzed in the positive analysis fitting direction relative to DMSO as the negative control and baseline of activity. Using a type of morphology reporter, gain-of-signal activity can be used to understand changes in developmentals as they relate to the whole embryo. To generalize the intended target to other relatable targets, this assay endpoint is annotated to the zebrafish development intended target family, where the subfamily is somitogenesis.
Zebrafish husbandry: Tropical 5D wild-type adult zebrafish were housed in at an approximate density of 1000 per 100 gallon tank at the Sinnhuber Aquatic Research Laboratory, Oregon State University, Corvallis, OR. Each tank was kept at standard laboratory conditions of 28C on a 14-h light/10-h dark photoperiod in fish water consisting of reverse osmosis water supplemented with a commercially available salt (Instant Ocean). Spawning funnels were placed into the tanks the night prior, and embryos were collected and staged. To increase bioavailability, the chorion was enzymatically removed using pronase (63.6mg/ml, >/= 3.5U/mg, Sigma-Aldrich: P5147) at 4 hours post fertilization (hpf) using a custom automated dechorionator.Chemical exposures: Six hpf dechorionated embryos were placed 1 embryo per well in a 96-well plate prefilled with 90 ul of EM using automated embryo placement systems (AEPS). Ten microliters of each row of dilution plate 2 was added to 2 exposure plates. The final DMSO concentration used was 0.64% (vol/vol). Thirty-two embryos were also exposed to 5uM trimethyltin chloride (positive control). Plates were sealed to prevent evaporation and foil covered to reduce light exposure and kept in a 28C incubator. Embryos were statically exposed until 120 hpf. At 24 hpf, embryos were assessed for photomotor response using a custom photomotor response analysis tool (PRAT) and for developmental toxicity endpoints (MO24: mortality at 24 hpf, DP: developmental progression, SM: spontaneous movement, and NC: notochord distortion). At 120 hpf, locomotor activity was measured using Viewpoint Zebralab and assessed for 18 endpoints. Zebrafish acquisition and analysis program (ZAAP), a custom program designed to inventory, acquire, and manage zebrafish data, was used to collect developmental endpoints as either present or absent (i.e., binary responses were recorded). If mortality occurred for an embryo (at either 24 or 120 hpf), the non-mortality endpoints were not measured.

SMILES | outcome
CC(=O)Nc1ccc(O)cc1 | inactive
CN(Cc1cnc2nc(N)nc(N)c2n1)c1ccc(C(=O)N[C@@H](CCC(=O)O)C(=O)O)cc1 | inactive
CN(C)CCOC(c1ccccc1)c1ccccc1 | inactive
Cc1[nH]nc2c1N=C(c1ccccc1Cl)c1cc([N+](=O)[O-])ccc1N2 | inactive
OCC(CO)(CBr)CBr | inactive
CCC(C)c1ccccc1O (stereo not drawn) | inactive
CCCCC=O | inactive
O=C(c1ccccc1)c1ccccc1 | inactive
O=C(CCCN1CCC(O)(c2ccc(Cl)cc2)CC1)c1ccc(F)cc1 | inactive
CCCCc1oc2ccccc2c1C(=O)c1cc(I)c(OCCN(CC)CC)c(I)c1 | inactive
CCCCCCCCCCCCCCC | inactive
CCCCCCCCCCCCOS(=O)(=O)O | inactive
O=C1NS(=O)(=O)c2ccccc21 | inactive
